# High-throughput results from PubChem BioAssay.
# An excerpt weighted towards active compounds, which were near 4.4% of everything screened.
# TIM10 inh: inhibits growth of TIM10 yeast strain. S. cerevisiae TIM10 strain growth, BacTiter-Glo luminescence, 24 h. inhibition, % at 10 µM. 330,000 compounds, 1.4% hits;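 active means inhibition of 40% or more at the single tested concentration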;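 further: wild-type TIM10 isogenic control strain grown at permissive 25 °C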
# PfHsp90 set2: reduces growth (ATP signal) of yeast expressing P. falciparum Hsp90; S. cerevisiae expressing PfHsp90, BacTiter-Glo ATP, 48 h; yeast lacking PDR1 and PDR3 efflux regulators; inhibition, % at 9.4 µM; 310,000 compounds, 0.32% hits;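 active means every replicate shows inhibition above about 80%, whatever the replicate mean, limit read from the data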
# SKKanGAS inh: SKKanGAS growth inhibition; S. pyogenes SKKanGAS, kanamycin growth, BacTiter-Glo, 6 h; inhibition, % at 7.5 µM; 300,000 compounds, 1.3% hits; AID 1662;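 active means mean replicate score, as percent of positive control median, at least 50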;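 further: strain carries kanamycin resistance gene driven by streptokinase promoter and grows in 40 µg/ml kanamycin; loss of luminescence reflects streptokinase promoter inhibition or plain growth inhibition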
# tim10-1 inh: growth inhibitors of tim10-1 mutant yeast | S. cerevisiae tim10-1 ts strain growth, BacTiter-Glo, 24 h | inhibition, % at 20 µM | 330,000 compounds, 2.2% hits | AID 463190;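 active means inhibition of at least 40%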;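 further: mutant grown at 25 °C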
# tim23-1 inh: inhibits growth of tim23-1 mutant yeast; S. cerevisiae tim23-1 growth, BacTiter-Glo luminescence, 24 h; inhibition, % at 20 µM; 330,000 compounds, 1.3% hits; AID 463212;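 active means growth inhibition of the mutant yeast at or above 50%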;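 further: temperature-sensitive mutant grown at 25 °C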
# tim10-1 confirm: tim10-1 yeast growth inhibition, confirmed; shares compounds with tim10-1 inh; S. cerevisiae tim10-1 ts strain growth, BacTiter-Glo, 24 h; inhibition, % at 20 µM; 7,400 compounds, 56% hits; AID 463213;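 active means inhibition of yeast growth at or above a set limit in either of two repeat tests at 20 µM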;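 further: tim10-1 mutant grown at permissive 25 °C to find synthetic lethal compounds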
# Numbers stand for hits; n = inactive; x = not tested or not shown.
SMILES,TIM10 inh,PfHsp90 set2,SKKanGAS inh,tim10-1 inh,tim23-1 inh,tim10-1 confirm
Cn1ncc2c(Nc3ccc(Br)cc3)nc(Nc3ccc(Br)cc3)nc21,n,n,106.0,56.8,n,28.4
C#CCOCCOCCOCCNc1nc(N2CCN(C(=O)CCCCCCCCCCNC(=O)[C@H](CCCCN)n3cc(CCO)nn3)CC2)nc(N2CCN(C(=O)CCCCCCCCCCNC(=O)[C@H](CCCN=C(N)N)n3cc(C[C@@H](C)CC)nn3)CC2)n1,n,n,x,42.2,n,n
Cc1cc2oc(C(=O)N(Cc3ccc(N(C)C)cc3)CC3CCCO3)c(C)c2cc1C (stereo not drawn),n,n,n,n,n,x
O=[N+]([O-])c1ccc(Nc2nc(N3CCOCC3)nc(N3CCOCC3)n2)cc1,n,n,n,n,n,x
Cc1ccccc1NS(=O)(=O)c1cc(C(=O)N2CCCC2)ccc1C,n,n,n,n,n,x
COc1ccc2[nH]c(C(=O)N3CCN(c4ccccc4F)CC3)c(C)c2c1,n,n,n,47,n,33
Cc1ccc(C(C)n2cc(C(=O)NCc3ccncc3)nn2)cc1 (stereo not drawn),n,n,n,n,n,x
CCN(CC(=O)NCc1cccs1)CC(=O)Nc1cccc(S(N)(=O)=O)c1,n,n,x,n,n,x
Clc1cccc(Cl)c1C1=NOC(c2nnc(-c3ccccc3)o2)C1 (stereo not drawn),n,n,n,n,n,x
N#CC(C(=O)Nc1ccc(Cl)c(Cl)c1)=C1Nc2ccccc2N1,n,n,n,44.9,n,n
O=C1COC(c2ccccc2)=CN1Cc1ccccc1,n,n,n,n,n,x
Cc1ccc2nc(NC(=O)COC(=O)c3ccco3)sc2c1,n,x,n,n,n,x
CCc1c(C)nc2[nH]ncn2c1=O,x,n,x,x,x,x
Cn1nc(C(=O)NNC(=O)c2cccc(Cl)c2)ccc1=O,n,n,x,n,n,x
COc1ccc(C(=O)O/N=C(\N)c2ccccc2Cl)cc1OC,n,n,n,62.9,n,52.5
COc1ccc(N2CCN(C(=O)COC(=O)Cc3c(F)cccc3Cl)CC2)cc1,n,n,n,45.0,n,n
Cc1cccc(OCCCSc2nc3ccccc3[nH]2)c1,n,n,n,n,n,x
O=C(N/N=C/c1ccc[nH]1)c1cc(-c2ccc(Cl)cc2)nc2ccccc12,n,n,n,55.6,n,51.1
O=C(OCc1ccccc1)c1ccccc1O,n,x,x,n,n,x
CN(CC(=O)Nc1ccc(F)c(F)c1F)C(=O)c1nn(Cc2ccccc2)c(=O)c2ccccc12,n,x,x,n,n,x
O=C(Nc1ccc([N+](=O)[O-])cc1)N1CCc2ccccc2C1,n,n,n,n,n,x
Cc1cccc(OCC(=O)Nc2ccccc2N2CCCC2)c1C,n,x,n,n,n,x
COc1ccc(Cl)cc1Nc1nc(N)nc(C(F)(F)F)n1,n,x,n,47.8,n,n
Cc1n[nH]c(=S)n1/N=C/c1cccc(OCc2ccccc2)c1,n,n,n,41.2,n,n
Cc1ccc(C)c(OCCC(=O)OCC(=O)N2CCN(S(=O)(=O)c3ccc(Cl)cc3)CC2)c1,n,n,n,45,n,29
SMILES,TIM10 inh,PfHsp90 set2,SKKanGAS inh,tim10-1 inh,tim23-1 inh,tim10-1 confirm
O=C1c2cccnc2C(Nc2ccc(Br)cc2)N1Cc1cccs1 (stereo not drawn),n,x,n,41,n,n
COc1ccccc1CNC(=O)COC(=O)c1cccc(-n2cnnn2)c1,n,n,x,n,n,x
CCCCCCC(=O)N(O)C1CC(=O)N(c2ccc(C)cc2)C1=O (stereo not drawn),n,106,n,71,n,44
FC(F)(F)c1ccc(N2CCN(c3cc(-c4ccccc4)nc4ncnn34)CC2)nc1,n,n,n,45.3,n,n
CCn1nc(C)c(C(=O)Nc2cc(Oc3ccc(Cl)cc3)cc([N+](=O)[O-])c2)c1C,n,x,n,49,n,36
CC(C)C(c1nnnn1Cc1ccco1)N1CCN(c2cccc(Cl)c2)CC1 (stereo not drawn),n,n,n,41,n,n
NC(=S)NC(c1ccccc1)c1ccncc1 (stereo not drawn),n,n,n,n,n,x
O=C(COC(=O)c1ccc([N+](=O)[O-])o1)NCc1ccccc1,n,n,x,n,n,x
